In the library only some 15% were active in any assay of this set; here they are far more common.
SARS PLpro yeast: blocks SARS-CoV papain-like protease in a yeast assay. S. cerevisiae expressing SARS-CoV PLpro, growth rescue. Potency, µM (top dose mostly 32.9 µM), for the others: at the top dose activity, positive = growth rescue, hits mostly activators. 330,000 tested, 0.19% active. AID 485353; calls by dose curve; note: potency is the fitted concentration of half-maximal effect; 0% is about no effect; nearly all actives have a fitted effect of over 55% in size
HCV inhibitor: blocks hepatitis C virus; Huh7.5.1 HCVcc-Cre infection, luciferase reporter, 44 h; Potency, µM (top dose mostly 41.8 µM), without a hit: at the top dose activity change, negative = inhibition, most hits filed as inhibitors; 340,000 tested, 3.4% active; note: potency is the fitted concentration of half-maximal effect; % is set by controls: 0 for no effect and ±100 for the full control effect
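Cells seeded at 1,000/well and cultured 4 h, then compounds added followed by HCVcc-Cre virus (~0.5 moi). After 44 h further culture, luciferase substrate was added, plates held 15 min at room temperature, and luminescence read for 15 sec.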
Pf growth 96h: P. falciparum growth inhibition at 96 hours; AID 504834; P. falciparum luciferase reporter growth, 96 h; 320,000 tested, 6.9% active; Potency, µM (titrated, usually from 28.7 µM), for the others: top-dose activity change, negative = inhibition, most hits filed as inhibitors; note: potency is the fitted concentration of half-maximal effect; % is set by controls: 0 for no effect and ±100 for the full control effect
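Readout is luminescence from an integrated firefly luciferase in P. falciparum. Red cells, 2% hematocrit and 0.05% parasitemia final, were cultured with compound through two parasite generations (96 hours) at 37 C, 5% CO2.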
HCMV inh: blocks human cytomegalovirus replication. HFF cells, HCMV-luciferase reporter, 72 h; active compounds read low. activity change, negative = inhibition, % at 57.5 µM. 410,000 tested, 4.5% active; in the data active = activity change below about -60%; inconclusive = no clear call, values can overlap the other calls; inactive = above about -39%; note: % is set by controls: 0 for no effect and ±100 for the full control effect
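Inhibition of viral replication was scored as loss of reporter luminescence in HFFs infected with HCMV-luciferase (MOI 1 PFU/cell) for 72 h; compounds tested at 2 doses, normalized to buffer and Salinomycin controls.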
Pf growth 48h: inhibits P. falciparum growth in the first generation, 48 h; P. falciparum luciferase growth in erythrocytes, 48 h; Potency, µM (highest dose often 28.7 µM), without a hit: at the highest dose activity change, negative = inhibition, usual class: inhibitors; 310,000 tested, 5.9% active; AID 504832; note: potency is the fitted concentration of half-maximal effect; % is set by controls: 0 for no effect and ±100 for the full control effect
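Luciferase-expressing parasites in RBCs, 2% Hct / 0.1% parasitemia final; RPMI 1640 + 0.5% Albumax; 37 C, 5% CO2, one generation; luminescence read-out, lower signal = inhibition.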
Sm TGR block: inhibitors of Schistosoma mansoni thioredoxin glutathione reductase | Q962Y6 | Potency, µM (series often up to 114 µM), for the others: at the top dose activity change, negative = inhibition, hits mostly inhibitors | 360,000 tested, 3% active | purified TGR, DTNB reduction, TNB absorbance 405 nm; note: potency is the fitted concentration of half-maximal effect; % is set by controls: 0 for no effect and ±100 for the full control effect; nearly all actives have a fitted effect of over 60% in size
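TGR 20 nM + NADPH 100 uM (dispensed conc.), cpd preinc 15 min RT; start with NADPH (500 uM addition) then DTNB (15 mM addition). Kinetic TNB absorbance, 405 nm filter. Four-parameter Hill fit across titration.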
* = called active by the depositor; i = inactive; ? = inconclusive; · = not tested or not shown; [ ] = another dose, or the depositor's remark. Unless noted, calls come from the whole dose curve; as a rule, active = well fitted curve in the direction sought with a large enough effect; inconclusive = small, poorly fitted or top-dose-only effect, or another doubt; inactive = no such curve, though single readings can be large; an effect the other way counts as inactive or inconclusive.

SMILES | SARS PLpro yeast | HCV inhibitor | Pf growth 96h | HCMV inh | Pf growth 48h | Sm TGR block
CCOc1ccccc1CNCc1c(C(=O)O)n(Cc2ccccc2)c2cc(OC)ccc12 | · | · | · | 14 | · | -3%
CCc1ccc2[nH]c3nc(C)cc(C)c3c(=O)c2c1 | -16% | 1% | 0% | 114 | 3.3µM* | 1%
CCOC(=O)Cn1c2c(c(=N)c3c1CCC3)CCCC2 | 17% | 6% | 0.19µM* | ? | ? | 3%
CN(C)c1ccc(/C=N/NC(=S)NCc2ccccc2)cc1 | 9% | -28% | 12µM* | -19 | ? | -12%
COc1ccc(N2CCN(C(c3ccccc3)c3sc4nc(-c5ccco5)nn4c3O)CC2)cc1 (stereo unspecified) | · | · | · | 85 | · | 3%
O=C(C1=C[C@H](c2ccc(C(F)(F)F)cc2)C[C@H](OCc2ccc(CO)cc2)O1)N1CCOCC1 | -1% | -9% | 16% | 4 | -6% | ?
CCC(C)(C)NC(=O)C(c1cccn1C)N(C(=O)Cn1nnc2ccccc21)c1ccc(OC)cc1 (stereo unspecified) | -3% | -4% | -4% | -32 | 12µM* | 0%
Nc1nc(Sc2c([N+](=O)[O-])cc(C(F)(F)F)cc2[N+](=O)[O-])n[nH]1 | 1% | 1% | ? | 25 | ? | 7.9µM*
O=C(N/N=C/c1ccc(N2CCOCC2)cc1)c1ccccc1OCCOc1ccccc1 | -3% | 8.9µM* | ? | 4 | ? | -22%
Cc1ccc(C)c(N2CCN(C(=S)Nc3ccc4nc(N5CCN(C)CC5)cc(C)c4c3)CC2)c1 | -4% | 2.5µM* | 27% | ? | 10µM* | 5%
Cc1ccc2oc(=O)c3cnn(CC(=O)Nc4ccc(Br)cc4C)c3c2c1 | · | · | · | 8 | · | 0%
O=C(c1cnc2ccc3ccccc3c2c1)c1cc(F)ccc1O | -1% | 5.6µM* | ? | 0 | 3.7µM* | 7%
COc1ccc(CC(=O)Nc2cc(-c3nc4cccnc4s3)ccc2C)cc1 | · | · | · | 75 | · | -8%
Cc1sc2nc3c(C(=O)N4CCCC4)cc(C(=O)c4ccccc4O)cn3c(=O)c2c1C | 0% | ? | ? | -6 | 13µM* | -6%
COc1ccc(CNC(=O)Cn2c(=O)cc(-c3ccccc3)c3c(C)nn(C)c32)cc1 | · | · | · | 3 | · | -6%
CC1(C)C(=O)OC(c2cccs2)C(C)(C)C1=O (stereo unspecified) | -6% | 27% | 1.9µM* | 15 | 3% | 0%
CS(=O)(=O)c1ccccc1-c1nnc(NC(=O)c2ccc3ncsc3c2)o1 | 14% | 0% | 4% | 5 | 3% | 41%
CCOc1cc(C2c3c(n[nH]c3C)C(=O)N2c2ccc(Br)cc2)ccc1O (stereo unspecified) | 6% | 25µM* | 13µM* | ? | 8% | 11µM*
NC(=O)C1CCN(CC(=O)Nc2ccccc2C(=O)NC2CC2)CC1 | 8% | 16% | ? | 50 | -9% | -1%
COc1cc2ccccc2cc1C(=O)NNC(=O)c1ccccc1O | ? | · | ? | -91* | ? | 0%
COc1cc(OC)c(NC(=O)c2ccc3nc(C(C)C)oc3c2)cc1Cl | · | · | · | -30 | · | 1%
COc1ccc(C(=O)Nc2ccc(NC(C)=O)cc2)cc1S(=O)(=O)N1CCCCC1C (stereo unspecified) | -1% | ? | ? | · | ? | -9%
O=C(Nc1ccccc1Cl)c1ccc2c(=O)n3c(nc2c1)CCC3 | -3% | -12% | 324% | 27 | 332% | -3%
O=C(CN(c1cccc([N+](=O)[O-])c1)S(=O)(=O)c1ccccc1)NCc1cccnc1 | -2% | -11% | ? | 13 | 5% | 3%
CCOc1ccc(N(Cc2ccc(C(=O)O)cc2)S(=O)(=O)c2ccc(C)cc2)cc1 | -2% | -21% | ? | -10 | -9% | 3%
SMILES | SARS PLpro yeast | HCV inhibitor | Pf growth 96h | HCMV inh | Pf growth 48h | Sm TGR block
CC(C)Oc1ccc(C(=O)Nc2ccc3oc(-c4ccncc4)nc3c2)cc1 | · | · | · | -20 | · | -12%
Cc1cc(=O)oc2cc(OCC(=O)N3CCN(C(=O)C4COc5ccccc5O4)CC3)ccc12 (stereo unspecified) | 3% | 18µM* | 13µM* | ? | ? | -12%
Cc1nn(C(C)C(=O)NCCCc2ccccc2)c(=O)c2nn(-c3ccccc3)c(C)c12 (stereo unspecified) | 3% | ? | ? | ? | -23% | -3%
Fc1cccc(Cl)c1Cn1nnc2c(NCc3ccncc3)ncnc21 | 1% | 10µM* | i | ? | ? | ?
CCOC(CNC(=O)c1ccc2c(c1)ncn2-c1cccc(F)c1)OCC | 1% | 11% | 18% | 2 | ? | 2%
CC1CCN(C(=O)COc2cccc3c2CCN(Cc2ccccc2)C3=O)CC1 | -4% | ? | -34% | -16 | -19% | 2%
CCOC(=O)N1CCN(C(=O)c2cc(COc3ccc4ncccc4c3)on2)CC1 | 0% | 7.9µM* | i | -74* | ? | ?
NC(=O)c1c(N)sc2c1CCCC2 | -2% | 8% | 35% | 58 | -14% | 13µM*
CCOCCCNC(=O)c1cc2c(=O)n(C)c3ccccc3c2n1C | · | · | · | 0 | · | -2%
O=c1c2ccccc2nc(SCc2cn3ccsc3n2)n1-c1ccc(F)cc1 | -3% | -6% | ? | -77* | ? | 9%
Cc1nc2ccc(C(=O)N3CCN(c4ccccn4)CC3)cc2s1 | 1% | 8% | 0%[5.75 µM] | -93* | 0% | 18%
COc1ccc(N=Cc2c(O)n(-c3cccc(C)n3)c(=O)c3ccccc23)c(OC)c1 | 2% | ? | 24% | -25 | 20% | 12%
CCOC(=O)/C=C/[C@@H](C)NC(=O)C(F)(F)F | · | · | · | -22 | · | ·
O=C(N/N=C/c1ccc(Cl)cc1)c1n[nH]c2c1CCCC2 | 2% | -11% | 57% | -91* | 101% | 16%
CCOC(=O)c1ccc(N2C(=O)c3n[nH]c(-c4ccco4)c3C2c2ccc(OC)cc2OC)cc1 (stereo unspecified) | · | · | · | -105* | · | -23%
Cc1cc(C(N)=O)c2ccccc2n1 | 0% | 6% | ? | -16 | 10% | -16%
O=C(Nc1ccccc1C(=O)Nc1ccc(Br)cn1)c1ccccc1Cl | -12% | 13µM* | ? | 0 | ? | -2%
O=c1c2c([nH]c3ccccc13)C(=C1CCCC1)CC2 | -14% | -15% | 0% | · | 13µM* | 13µM*
CC(=O)N1c2ccc(S(=O)(=O)NCC3CCC(C(=O)NC4CCCCC4)CC3)cc2CC1C (stereo unspecified) | 1% | 0% | ? | -8 | -22% | -5%
O=C(c1cccc(S(=O)(=O)N2CCCCC2)c1)N1CCN(S(=O)(=O)c2ccc(F)cc2)CC1 | -1% | -25% | 9.3µM* | -11 | · | 3%
COc1ccc(N(CC(=O)Nc2cc(C)ccc2C)S(=O)(=O)c2ccccc2[N+](=O)[O-])c(OC)c1 | -2% | -20% | 38% | 4 | 2.9µM* | ·
Cc1cn(CC(=O)NCC(C)c2ccccc2)c(=O)[nH]c1=O (stereo unspecified) | · | 20% | · | 10 | · | ·

Assay outcomes (PubChem BioAssay)
